# According to PubChem BioAssay (EPA / NIEHS):
# Activity calls are given as the source filed them. Rule for the calls: active = hit-call score of the fitted dose curve at least 0.9, where 1 is the maximum; inactive = score below 0.9.
# Key:
# Settings in all cases: mRNA level, 48 h; actives raise or lower the signal
# CYP3A5 (gene 1577) = test: LTEA_HepaRG_CYP3A5: Life Technologies and Expression Analysis (LTEA) Assay for CYP3A5 using HepaRG (AID 2283493)
# How it was run: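 Human HepaRG hepatic cells receive 48 h chemical treatment at eight concentrations (half-log steps from 100 uM) in 0.5% DMSO. Expression of CYP3A5 is quantified by Fluidigm qRT-PCR and normalized to three reference genes.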
# [1] = read-out: Fatty Acid-Binding Protein 1 (FABP1), FABP1 (gene 2168); test: LTEA_HepaRG_FABP1: Life Technologies and Expression Analysis (LTEA) Assay for Fatty Acid-Binding Protein 1 (FABP1) using HepaRG (AID 2283494)
# How it was run: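 qRT-PCR readout of FABP1 transcript (normalized to three housekeeping genes) after 48 h chemical exposure of HepaRG cells; eight concentrations, half-log steps, max 100 uM, 0.5% DMSO vehicle; gain or loss fitted relative to DMSO baseline.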
# [2] = read-out: Cytochrome P450 7A1 (Homo sapiens) (UniProt P22680); test: LTEA_HepaRG_CYP7A1: Life Technologies and Expression Analysis (LTEA) Assay for Cytochrome P450 7A1 (CYP7A1) using HepaRG (AID 2283496)
# How it was run: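 HepaRG, 48 h exposure, 8-pt half-log series from 100 uM, 0.5% DMSO vehicle, duplicates. Readout: TaqMan qRT-PCR mRNA vs three housekeeping genes; bidirectional curve fit against DMSO baseline.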
# [3] = read-out: Glutathione S-Transferase (GSTA2), GSTA2 (gene 2939); test: LTEA_HepaRG_GSTA2: Life Technologies and Expression Analysis (LTEA) Assay for Glutathione S-Transferase (GSTA2) using HepaRG (AID 2283497)
# How it was run: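 qRT-PCR readout of GSTA2 transcript, normalized to three housekeeping genes, fitted bidirectionally against 0.5% DMSO baseline. Differentiated HepaRG cells received compound for 48 h at 8 concentrations (top 100 uM, half-log steps).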
# [4] = read-out: Glutamate-cysteine ligase catalytic (GCLC), GCLC (gene 2729); test: LTEA_HepaRG_GCLC: Life Technologies and Expression Analysis (LTEA) Assay for Glutamate-cysteine ligase catalytic (GCLC) using HepaRG (AID 2283498)
# How it was run: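 HepaRG, 48 h exposure, 8-pt half-log series from 100 uM, 0.5% DMSO vehicle; TaqMan qRT-PCR for GCLC mRNA, housekeeping-normalized; bidirectional curve fit vs DMSO baseline.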
# [5] = read-out: growth arrest and DNA damage 45 (GADD45G), GADD45G (gene 10912); test: LTEA_HepaRG_GADD45G: Life Technologies and Expression Analysis (LTEA) Assay for growth arrest and DNA damage 45 (GADD45G) using HepaRG (AID 2283499)
# How it was run: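 Gain or loss of GADD45G mRNA, quantified by TaqMan qRT-PCR against three housekeeping genes, is fitted in both directions relative to 0.5% DMSO. Human HepaRG cultures receive test chemical for 48 h at up to 100 uM.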
# [6] = read-out: Glutamate-cysteine ligase regulatory (GCLM), GCLM (gene 2730); test: LTEA_HepaRG_GCLM: Life Technologies and Expression Analysis (LTEA) Assay for Glutamate-cysteine ligase regulatory (GCLM) using HepaRG (AID 2283500)
# How it was run: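 Endpoint is GCLM transcript level by qRT-PCR, normalized to three housekeeping genes, after 48 h chemical exposure of human HepaRG cells (0.5% DMSO vehicle, top 100 uM, half-log dilutions). Fitting was bidirectional relative to DMSO.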
# [7] = read-out: Glutathione S-transferase M3 (GSTM3), GSTM3 (gene 2947); test: LTEA_HepaRG_GSTM3: Life Technologies and Expression Analysis (LTEA) Assay for Glutathione S-transferase M3 (GSTM3) using HepaRG (AID 2283501)
# How it was run: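 HepaRG, plated 48 h, then serum-free induction medium; test chemical 48 h, duplicate; 100 uM top, half-log x8, 0.5% DMSO. Read-out: GSTM3 mRNA (TaqMan qRT-PCR, Fluidigm array). Bidirectional fit vs DMSO.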
# [8] = read-out: Heat shock 70 kDa protein 1 (HSPA1A), gene 3303; test: LTEA_HepaRG_HSPA1A: Life Technologies and Expression Analysis (LTEA) Assay for Heat shock 70 kDa protein 1 (HSPA1A) using HepaRG (AID 2283502)
# How it was run: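 Cells were plated and cultured for 48 h, then switched to serum-free induction medium. Chemicals were added at eight half-log concentrations up to 100 uM for 48 h. RNA was then isolated and HSPA1A measured by qRT-PCR with bidirectional curve fitting against DMSO.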
Compound,outcome (CYP3A5 (gene 1577)),outcome [1],outcome [2],outcome [3],outcome [4],outcome [5],outcome [6],outcome [7],outcome [8],AC50 [1],AC50 [2],AC50 [3],AC50 [5],AC50 [6]
O=S1(=O)CCCO1,inactive,inactive,inactive,inactive,inactive,inactive,inactive,inactive,inactive,,,,,
CCOc1ccc2[nH]cc(C(=O)NCc3ccccc3)c(=O)c2n1,inactive,inactive,inactive,inactive,inactive,inactive,inactive,inactive,inactive,,,,,
CC(C)CCCCCCOC(=O)C1CCCCC1C(=O)OCCCCCCC(C)C (stereo unspecified),inactive,inactive,inactive,inactive,inactive,inactive,inactive,inactive,inactive,,,,,
CC(C)c1nnc2ccc(-c3ocnc3-c3cc(F)ccc3F)cn12,inactive,,,,inactive,,inactive,inactive,inactive,52.6 µM (active),25.2 µM (active),80.5 µM (active),0.0565 µM (active),
OCCNCCO,inactive,,,,inactive,inactive,inactive,inactive,inactive,45.6 µM (active),50 µM (active),63.4 µM (active),,
COS(C)(=O)=O,inactive,inactive,inactive,inactive,inactive,inactive,inactive,inactive,inactive,,,,,
Cc1nc(-c2ccccn2)ncc1C(=O)Nn1cc(C)c2cc(F)ccc21,inactive,,inactive,,inactive,inactive,inactive,inactive,inactive,6.97 µM (active),,65.5 µM (active),,
C=CN1CCCC1=O,inactive,inactive,inactive,inactive,inactive,inactive,inactive,inactive,inactive,,,,,
O=C1CN(N=Cc2ccc([N+](=O)[O-])o2)C(=O)N1,inactive,,,,inactive,,,inactive,inactive,41.9 µM (active),22.2 µM (active),81.8 µM (active),71.6 µM (active),72.5 µM (active)
